# According to the supplement of paper PMC9177965:
# System: HT29 sg-Ctrl (RNF43 wildtype)
# Test: cell viability activity relative to DMSO (negative = inhibition); higher = more viable cells (less growth inhibition)
# Details: 5 µM; 96 h
# Description: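 Broad Repurposing Library primary screen at a single dose of 5 uM. HT29 sg-Ctrl and HT29 RNF43 G659fs CRISPR-edited isogenic cells were seeded at 2500 cells/well in 384-well plates in duplicate and treated for 96 h. Viability was read by CellTiter-Glo and reported as % activity relative to DMSO, with MG132 as the positive control (negative = growth inhibition).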
row,SMILES,cell viability activity [%]
1,CN1CCCN=C1COC(=O)C(O)(c1ccccc1)C1CCCCC1 (stereo not drawn),-50.3
2,COC[C@H](NC(=O)c1cnc(C)s1)C(=O)N[C@@H](COC)C(=O)N[C@@H](Cc1ccccc1)C(=O)[C@@]1(C)CO1,-93.6
3,Cn1cc(C2=C(c3cn(CCCSC(=N)N)c4ccccc34)C(=O)NC2=O)c2ccccc21,-73.6
4,COC(=O)C[C@](O)(CCCC(C)(C)O)C(=O)O[C@@H]1C(OC)=C[C@]23CCCN2CCc2cc4c(cc2[C@H]13)OCO4,-86.7
5,COc1cccc(-c2cc(F)ccc2[C@H]2Cc3nc(N)nc(C)c3C(=O)N2)n1,-81.1
6,CCN(CC)c1ccc(C(=C2C=CC(=[N+](CC)CC)C=C2)c2ccccc2)cc1,-97.2
7,CCN(c1cc(C#CCN2CCOCC2)cc(C(=O)NCc2c(C)cc(C)[nH]c2=O)c1C)[C@H]1CC[C@H](N(C)CCOC)CC1,-35.6
8,CC[C@@H](C)Nc1cc(C(=O)N[C@H]2C[C@H]3CC[C@@H](C2)N3c2ccc(C(=O)C3CC3)cn2)c(C)cc1C(N)=O,-84.4
9,CC(C)(C)c1cnc(CSc2cnc(NC(=O)C3CCNCC3)s2)o1,-81.8
10,O=C(Nc1nc2ccc(NC(=O)C34CC5CC(CC(C5)C3)C4)cc2s1)c1ccccc1,-29.4
11,CC(C)[C@H](C(=O)Nc1ccc(C(=O)NO)cc1)c1ccccc1,-89.9
12,CC(C)C[C@H](NC(=O)[C@H](CCc1ccccc1)NC(=O)CN1CCOCC1)C(=O)N[C@@H](Cc1ccccc1)C(=O)N[C@@H](CC(C)C)C(=O)[C@@]1(C)CO1,-96.6
13,CCCCCCCCCCCCCCC[C@@H](O)[C@@H](N)CO,-43.8
